Source: PubChem BioAssay
Cardiac RTF inh: cardiac RTF calcium sensitivity inhibitors, primary screen, biochemical, IANBD-TnC fluorescence, EC70 calcium; inhibition, % at 7.15 µM; IANBD-labeled cardiac RTF, Ca2+ fluorescence; Troponin I, cardiac muscle (Homo sapiens) + Troponin T, cardiac muscle (Homo sapiens) + …; actives 0.12% (n = 340,000);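 active means inhibition above the mean inhibition of all tested compounds plus 3 SD, cut at about 17% in these data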;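 further: assay run at fixed EC70 calcium of 1.6 mM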
LANA DNA inh: inhibitors of KSHV C-LANA binding to DNA, primary screen, biochemical, fluorescence polarization, FAM-LBS DNA, MBP-C-LANA, single point | Kaposi's sarcoma herpesvirus LANA C-terminal domain (residues 932-1162) DNA binding | inhibition, % at 9 µM | actives 0.078% (n = 340,000) | AID 504423, 2011;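 active means highest replicate inhibition at or above 60% at 9 µM, even if other replicates fall short; inactive means all replicates below 60% inhibition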
E coli Lon inh: inhibitors of E. coli Lon protease, primary screen, biochemical, fluorescence polarization; P0A9M0; purified E. coli Lon protease; inhibition, % at 7.94 µM; actives 0.42% (n = 360,000); AID 602123, 2011; in the data active means inhibition above about 13%, passing the limit was not always enough
Target sequence (P0A9M0 whole entry, looked up): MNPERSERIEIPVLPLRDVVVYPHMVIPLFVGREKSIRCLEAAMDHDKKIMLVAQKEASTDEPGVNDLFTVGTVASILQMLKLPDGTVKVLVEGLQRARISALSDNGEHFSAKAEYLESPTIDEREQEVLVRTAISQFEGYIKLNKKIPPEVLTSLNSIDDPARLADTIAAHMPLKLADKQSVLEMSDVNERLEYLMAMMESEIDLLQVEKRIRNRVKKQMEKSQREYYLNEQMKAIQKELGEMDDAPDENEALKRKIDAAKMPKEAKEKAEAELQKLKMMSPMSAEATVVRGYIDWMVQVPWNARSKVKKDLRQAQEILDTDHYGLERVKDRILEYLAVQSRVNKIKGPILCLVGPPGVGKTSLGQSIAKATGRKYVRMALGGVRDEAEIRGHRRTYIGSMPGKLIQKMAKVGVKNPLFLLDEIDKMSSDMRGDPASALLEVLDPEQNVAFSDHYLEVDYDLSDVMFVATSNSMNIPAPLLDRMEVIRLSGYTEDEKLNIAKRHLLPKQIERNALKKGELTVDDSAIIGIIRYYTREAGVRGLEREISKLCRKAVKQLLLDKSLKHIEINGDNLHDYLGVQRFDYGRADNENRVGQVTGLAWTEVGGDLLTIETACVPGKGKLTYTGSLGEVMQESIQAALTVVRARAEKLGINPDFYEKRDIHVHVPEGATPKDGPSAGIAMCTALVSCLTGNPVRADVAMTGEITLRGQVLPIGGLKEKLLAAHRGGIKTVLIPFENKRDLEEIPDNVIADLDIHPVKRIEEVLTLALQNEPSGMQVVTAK
Keap1-Nrf2 PPI: Keap1-Nrf2 protein-protein interaction inhibitors, primary screen, biochemical, fluorescence polarization, single point | Kelch-like ECH-associated protein 1 (Homo sapiens), Q14145 | Keap1 Kelch-Nrf2 peptide fluorescence polarization, 1536-well | inhibition, % at 9.4 µM | actives 0.15% (n = 340,000) | AID 504523, 2011; in the data active means inhibition above about 12%;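 further: human Keap1 Kelch domain with fluorescein labeled Nrf2 9mer peptide probe; higher means more block of Keap1 binding to Nrf2 peptide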
EBV gp42 inh: Epstein-Barr virus gp42 inhibitors, primary screen, biochemical, uHTS, fluorescence polarization; Glycoprotein 42 (Epstein-Barr virus (strain AG876)), Q1HVG2; Fluorescence polarization binding assay, mP read-out; inhibition, % (tested at 21.74 µM); actives 0.42% (n = 220,000); in the data active means inhibition above about 50%
cardiac RTF act: cardiac RTF calcium sensitivity activators, primary screen, biochemical, IANBD-TnC fluorescence, EC20 calcium; actives 0.24% (n = 340,000); activation, % at 7.2 µM; Troponin I, cardiac muscle (Homo sapiens) + Troponin T, cardiac muscle (Homo sapiens) + …; AID 493008, 2010; IANBD-labeled TnC RTF fluorescence at EC20 calcium; 0% EC20 calcium, 100% full calcium;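 active means activation above the mean over all tested compounds plus 3 SD, cut at about 30% in these data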;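 further: rise in fluorescence read as greater calcium sensitivity of cardiac thin filaments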
eLon confirm: E. coli Lon protease inhibitor retest, confirmation, biochemical, fluorescence polarization | actives 31% (n = 1,400) | purified E. coli Lon | inhibition, % at 7.94 µM | AID 602230, 2012 | shares compounds with E coli Lon inh; in the data active means inhibition above about 16%
Large screens that a line does not name were inactive (follow-up assays come after a bar, where shown); ! = not active in a repeat. A selection: hits, their analogues and other compounds. The true share with any hit is near 0.98%.

C(/C=C/c1ccccn1)=C\c1ccccc1	E coli Lon inh 36 (no result: EBV gp42 inh) | eLon confirm inactive
O=C1NC(=NCc2ccccc2)NC1(c1ccccc1)c1ccccc1	none (no result: EBV gp42 inh)
C/C=C(\C)C(=O)OC1c2c(ccc3ccc(=O)oc23)OC(C)(C)C1OC(C)=O (configuration not stated)	none
Cc1ccc2c(N)c(C)ccc2c1	none
O=C(Nc1cccc(O)c1)C1CCCN1C(=O)OCc1ccccc1 (configuration not stated)	E coli Lon inh 18 | eLon confirm inactive
CCCCN1C(=O)C(=O)N(CC(=O)N2CCc3ccccc32)C1=O	E coli Lon inh 17 (no result: EBV gp42 inh) | eLon confirm inactive
COc1cccc(CN2CC(C(=O)N(C)Cc3nc4ccc(F)cc4[nH]3)CCC2=O)c1 (configuration not stated)	E coli Lon inh 69 (no result: EBV gp42 inh) | eLon confirm inactive
O=C(Oc1ccc2c(c1)OCC2=O)c1ccccc1	E coli Lon inh 19 | eLon confirm 23
O=C(Cn1nc(-c2ccc(Cl)cc2)c2ccccc2c1=O)Nc1cccnc1	E coli Lon inh 18 | eLon confirm inactive
COC(=O)Cc1c(C)c2ccc(OC(=O)c3ccccc3)cc2oc1=O	E coli Lon inh 33 | eLon confirm 28
CCC(C)[C@H](NC(=O)NCCC1=CCCCC1)C(=O)OC (some centres not stated)	none
CCCCn1c(=NC(=O)c2cccnc2)c(C#N)cc2c(=O)n3cccc(C)c3nc21	E coli Lon inh 24 | eLon confirm inactive
C[C@@H]1CN([C@@H](C)CO)C(=O)c2cc(NC(=O)CCC(F)(F)F)ccc2O[C@H]1CN(C)S(=O)(=O)c1ccc(Cl)cc1	none (no result: EBV gp42 inh)
O=C(c1cn(CC(=O)N2CCCC2)c2ccccc12)C1CCCCC1	none
CC1=Nc2ccc(C)c3nc(C)cc(c23)N1c1ccc(C)cc1	none
COc1cccc(NC(=O)COC(=O)c2ccccc2C(=O)N2CCN(c3ccccc3)CC2)c1	E coli Lon inh 16 | eLon confirm inactive
CCOC(=O)C1CCCN(C(=O)C2COc3ccccc3O2)C1 (configuration not stated)	none (no result: EBV gp42 inh)
COc1cc2[nH]c(=O)n(C3CCCCC3)c(=O)c2cc1OC	none
CC(=O)N1CC=C2C(C#N)=C(N)C(C#N)(C#N)C(CCc3ccccc3)C2C1 (configuration not stated)	none
N#CC12COC3(CCCCC3C1(C#N)C#N)OC2=N (configuration not stated)	E coli Lon inh 46, Keap1-Nrf2 PPI inconclusive | eLon confirm inactive
COC(=O)c1ccccc1NC(=S)NC(=O)c1ccccc1	E coli Lon inh 15.9 | eLon confirm inactive
CCc1ccc(OCC(=O)NC2CCCCC2)c(Br)c1	E coli Lon inh 36 (no result: EBV gp42 inh) | eLon confirm 16
COc1ccc(N2CCN(c3cc(C(=O)Nc4cc(OC)c(OC)c(OC)c4)ncn3)CC2)cc1OC	E coli Lon inh 12 (no result: Cardiac RTF inh, LANA DNA inh, Keap1-Nrf2 PPI, EBV gp42 inh, cardiac RTF act) | eLon confirm inactive
O=C1NC(=O)C2(N1)c1ccccc1-c1ccccc12	none (no result: EBV gp42 inh)
COc1cc(C2Nc3ccccc3NC3=C2C(=O)CC(C)(C)C3)cc(OC)c1OC (configuration not stated)	none (no result: EBV gp42 inh)
CC(=O)c1ccc2c(c1)c(C#N)c1ccccc1[n+]2[O-]	E coli Lon inh 96 (no result: EBV gp42 inh) | eLon confirm 88
CS(=O)(=O)N(CC(=O)N1CCc2ccccc2C1)c1ccccc1F	none (no result: Cardiac RTF inh, LANA DNA inh, Keap1-Nrf2 PPI, EBV gp42 inh, cardiac RTF act)
CN(C)CCCn1c2c3ccccc3ccc2c2oc(=O)c3ccccc3c21	E coli Lon inh active (no result: EBV gp42 inh) | eLon confirm 23
Cc1ccc(CNC(=O)c2ccc(N3CCC4(CC3)CC(c3ccccc3)=NO4)c(N)c2)cc1	none (no result: EBV gp42 inh)
COc1ccc2nc(CCN(C)C(=O)C3CCC(=O)N(Cc4cccc(F)c4)C3)[nH]c2c1 (configuration not stated)	none (no result: EBV gp42 inh)
